Screening data from PubChem BioAssay.
D2 ag-1 – activates the human D2 dopamine receptor. P14416. HEK293 T-REx D2 cells, calcium flux agonist mode. activation, % at 2 µM. 340,000 tested, 0.53% active. AID 485358;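 active = activation over 3 SD above normal in the single-dose calcium agonist read, cut at about 30% in these data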
Target sequence (P14416 whole entry, looked up): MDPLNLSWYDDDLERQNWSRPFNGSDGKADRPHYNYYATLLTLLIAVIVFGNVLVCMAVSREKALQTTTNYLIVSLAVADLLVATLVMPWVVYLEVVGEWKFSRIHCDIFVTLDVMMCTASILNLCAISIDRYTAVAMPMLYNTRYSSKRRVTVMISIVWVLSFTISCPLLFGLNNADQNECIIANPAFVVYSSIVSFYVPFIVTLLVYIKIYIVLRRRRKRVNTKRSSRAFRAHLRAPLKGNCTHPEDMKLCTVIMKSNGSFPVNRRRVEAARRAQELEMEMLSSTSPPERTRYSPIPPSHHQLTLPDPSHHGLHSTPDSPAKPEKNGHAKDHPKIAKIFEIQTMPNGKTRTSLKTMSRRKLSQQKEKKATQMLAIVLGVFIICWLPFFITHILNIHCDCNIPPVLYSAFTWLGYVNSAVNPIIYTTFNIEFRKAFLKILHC
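Tetracycline-induced HEK293 T-REx cells with force-coupled D2 receptor, plated overnight at 30 C, loaded with no-wash calcium dye. After a 10 s baseline, compound was pin-added and calcium flux read kinetically for 180 s; calcium rises flagged agonists.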
D2 antagonist – antagonizes the human D2 dopamine receptor; P14416; HEK293 TREx D2 cells, calcium flux, dopamine EC80; inhibition, % at 10 µM; 340,000 tested, 2% active; in the data active = inhibition above about 30%; inactive = below that, where a call was filed
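Antagonism is scored as inhibition of an EC80 dopamine-evoked calcium signal in a force-coupled, tetracycline-inducible HEK293 T-REx D2 line, with compound present 180 s before agonist.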
D2 PAM-1 – human D2 receptor positive allosteric modulation; P14416; DiscoveRx D2 beta-arrestin cells, luminescence, 90 min; 100% = 57 uM dopamine signal; potentiation, % (concentration not given with the values); 360,000 tested, 0.23% active; AID 624464; in the data active = potentiation above about 50%; inconclusive = mostly about 30% to 49%
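PathHunter D2 cells, attached overnight at 37 deg C, received compound in DMSO plus dopamine at EC20 (50 nM final) for 90 min at 37 deg C. Beta-arrestin recruitment was read as luminescence after 1 h with detection reagent at ambient temperature.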
D2 PAM-2 – D2 dopamine receptor (human) potentiation; AID 485347; HEK293 T-REx D2, calcium flux, EC20 dopamine potentiation; P14416; potentiation, % at 10 µM; 340,000 tested, 0.34% active;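 active = potentiation over 3 SD above the plate norm, cut at about 30% in these data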
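Cells plated with tetracycline inducer and held overnight at 30 C; calcium dye loaded 30–90 min at room temperature; baseline taken, compound added and read 180 s; EC20 dopamine then added and read 180 s.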
D2 ag-2 – activates the human D2 dopamine receptor | P14416 | DiscoveRx PathHunter D2 beta-arrestin, luminescence, 90 min; 100% = 57 uM dopamine signal | activation, % (no concentration beside the values) | 360,000 tested, 0.084% active; in the data active = activation above about 40%; inconclusive = between about 15% and that limit
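DiscoveRx PathHunter D2 beta-arrestin cells (2,100/well) attached overnight, then compound-stimulated 90 min at 37 C in HBSS/10 mM HEPES/0.1% Tween-20 buffer; beta-galactosidase complementation read by luminescence after 1 h at ambient temperature. Dopamine 57 uM final (EC100) as control.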
D3 ag – confirmation of human D3 dopamine receptor agonists, beta-arrestin; Potency, µM (doses to about 76.9 µM), hits mostly activators; DiscoveRx D3 beta-arrestin cells, luminescence, 90 min; shares compounds with D2 ag-1; 2,300 tested, 4% active; also: nearly all actives have a fitted effect of over 70% in size
D2 ag-3 – D2 receptor agonism, beta-arrestin counterscreen. shares compounds with D2 ag-1. DiscoveRx PathHunter D2 beta-arrestin, luminescence, 90 min; response scale: percent relative to full dopamine signal. Potency, µM (highest dose often 76.9 µM), most hits filed as activators. 2,300 tested, 5.9% active. AID 720507; also: nearly all actives have a fitted effect of over 70% in size
Hits are given with their value; i = inactive; ? = inconclusive; nt = no result shown. This is a sample that favours compounds with a hit; in the whole collection about 2.4% have one here. Unless noted, calls follow the shape of the dose curve; as a rule, active = well fitted activation curve with a large enough effect; inconclusive = small, poorly fitted or top-dose-only effect; inactive = flat fitted curve, though single readings scatter.

SMILES	D2 ag-1	D2 antagonist	D2 PAM-1	D2 PAM-2	D2 ag-2	D3 ag	D2 ag-3
Cc1cccc(NC(=O)C2CCCN2S(=O)(=O)c2ccc3nc(-c4ccccc4)[nH]c3c2)c1 (configuration not stated)	i	nt	nt	i	nt	nt	nt
Nc1ncc(Br)cc1S(=O)(=O)NCCC(=O)NCc1ccc(F)cc1	i	i	i	i	i	nt	nt
Cc1nn(-c2ccccc2)c(Cl)c1C(=O)NNC(=O)c1ccncc1	i	i	i	i	i	i	i
CC(C)OCCCn1c(SCc2ccccc2C#N)nc2c(sc3ccccc32)c1=O	nt	nt	nt	i	nt	nt	nt
CC(C)(C)CC(C)(C)N=C1NS(=O)(=O)c2cc([N+](=O)[O-])ccc21	i	i	i	i	?	nt	nt
COc1ccc(NC(=O)COc2coc(CN3CCN(c4ccccc4)CC3)cc2=O)cc1	50.2	i	i	i	i	i	i
CCOc1ccc(/C(C)=N/NC(=O)c2nnn(-c3nonc3N)c2-c2cccs2)cc1	i	i	i	i	i	i	i
COc1ccc([C@H]2CC(=O)C=C(c3ccccc3Oc3ccccc3)C2)cc1	i	i	i	i	i	i	i
O=C(CNC(=O)c1ccccc1)NCC(=O)OCC(=O)c1ccc(F)cc1	nt	nt	i	nt	i	i	i
COc1ccc(C(=O)Nc2cc(Cl)ccc2-n2cncn2)c(OC)c1OC	i	i	i	i	i	i	i
COC(=O)C1=C(c2ccccc2)c2ccccc2S(=O)(=O)N1CC(=O)Nc1ccc(F)c(F)c1	i	nt	nt	i	nt	nt	nt
C=CC[C@]12CCc3ccccc3C1N(c1ccc(C(=O)OCC)cc1)C2=O (some centres not stated)	i	i	i	i	i	i	i
O=C(CSc1nnc(-c2cccc(Br)c2)o1)N1CCOCC1	i	i	i	i	i	i	i
CCOc1ccc(S(=O)(=O)N2CCCCC2)c(C)c1C	i	i	i	i	i	i	i
O=C(CC1SC(N2CCCC2)=NC1=O)Nc1ccc(C(=O)NCc2ccccc2F)cc1 (configuration not stated)	nt	nt	i	nt	i	nt	nt
COc1ccc(C(=O)CN2CCN(S(=O)(=O)c3ccc(C(C)C)cc3)CC2)cc1	i	nt	nt	i	nt	nt	nt
Cc1c(Cl)cccc1N(CC(=O)NC1CCCCC1)S(C)(=O)=O	72	i	i	i	i	i	i
CCCN(CCC)CCOc1cc(C)ccc1C(C)C	nt	nt	i	nt	?	i	?
COc1cc(NC(=O)Cn2c(C)cc(C)c(C#N)c2=O)cc(OC)c1	i	nt	nt	i	nt	nt	nt
NC(=O)COc1ncn(-c2ccccc2)n1	i	i	i	i	i	nt	nt
CCn1cc(C(=O)N2CCN(Cc3ccc4c(c3)OCO4)CC2)c(=O)c2ccc(C)nc21	68.0	i	i	i	i	i	i
O=C(c1ccccc1)N1CCN(Cc2ccccc2)CC1	i	i	i	i	i	i	?
O=[N+]([O-])c1cccc(-c2ccc(CN3CCN(c4ccccc4)CC3)o2)c1	51.9	46.8	i	i	i	i	i
O=C(CCc1nc2ccccc2c(=O)[nH]1)N1CCN(C/C=C/c2ccccc2)CC1	i	i	i	i	i	i	?
CCOc1ccc(NC(=O)c2nnn(-c3ccc(F)c(Cl)c3)c2C)cc1	i	nt	nt	i	nt	nt	nt
SMILES	D2 ag-1	D2 antagonist	D2 PAM-1	D2 PAM-2	D2 ag-2	D3 ag	D2 ag-3
CCCNC(=O)C(Cc1cccc(C#N)c1)NC(=O)c1ccc(C#N)cc1 (configuration not stated)	i	i	i	i	i	i	i
OC(CSc1c(Cl)cccc1Cl)CN1CCN(c2ccccc2F)CC1 (configuration not stated)	68	65	i	i	?	?	?
O=C1N=C(N2CCOCC2)S/C1=C/c1ccc(-c2ccc(F)cc2)o1	55	i	i	i	?	i	?
Cc1cccc(OCCCC(=O)NNC(=O)CCN2CCN(c3ccccc3)CC2)c1	59	i	i	i	i	?	i
Cc1cccc(N(Cc2ccccc2)C(=O)C2CCN(C(=O)c3ccccc3C)CC2)c1	i	i	i	i	i	i	i
Cc1cc(C)nc(/N=C(\N)Nc2ccc(OCCC(C)C)cc2)n1	83	52	i	i	i	i	i
C=CCNC(=O)c1onc(CSc2ccc(F)cc2)c1C(=O)O	i	i	i	i	i	nt	nt
COc1cccc(N2CN(CCc3ccccc3)CNC2=S)c1	37	i	i	i	i	i	i
COc1ccccc1Nc1nn2c(=O)c3ccc(C(=O)NC4CCCCC4)cc3nc2s1	i	nt	nt	i	nt	nt	nt
Cc1nc2sccn2c(=O)c1S(=O)(=O)N1CCN(c2ccccc2)CC1	i	i	i	i	i	nt	nt
Cc1nc(SCc2cccc(F)c2)[nH]c(=O)c1C#N	nt	nt	i	nt	i	i	i
Cc1ccc(CN2CCN(C(=O)CC(C)C)CC2)cc1	nt	nt	i	nt	i	i	i
CCCn1c(C2CCCN2c2nc(C)cs2)nc2cc(Cl)c(Cl)cc21 (configuration not stated)	i	i	i	i	i	nt	nt
O=C1N=C(N2CCOCC2)S/C1=C\c1ccc(-c2ccccc2Cl)o1	42	i	i	i	i	i	?
Cc1ccc2c(c1)[C@H]1[C@H](CO2)[C@H](c2ccccc2)[C@]2(C)C(=O)N(Cc3ccc(Cl)cc3)CC(=O)N12	i	i	i	i	i	i	i
Cc1sc(NC(=O)c2ccco2)c(CN2CCCCC2)c1C	i	i	i	i	i	nt	nt
O=[N+]([O-])c1ccc(N2CCN(Cc3cccc([N+](=O)[O-])c3)CC2)cc1	i	i	i	i	i	nt	nt
CCOC(=O)c1c(-c2ccc(Cl)cc2)csc1NC(=O)CNCc1ccco1	51	i	i	i	i	i	i
Cc1ccc(C)c(CN2C(=O)C3(c4ccccc42)N(c2ccc(Cl)cc2)C(=O)CS3(=O)=O)c1 (configuration not stated)	i	nt	nt	i	nt	nt	nt
COc1cc2c(cc1OC)C1CC(=O)C(CC(C)C)CN1CC2 (configuration not stated)	48	i	i	i	i	i	i
COc1ccccc1/C=C/CN1CCN(Cc2ccc(F)cc2)C(CCO)C1 (configuration not stated)	nt	nt	i	nt	i	nt	nt
COc1cccc(CN2CCN(Cc3cc4ccccc4o3)CC2CCO)c1 (configuration not stated)	43	i	i	i	i	i	i
CC(=O)c1ccc(OCC(O)CN2CCc3ccccc3C2)cc1 (configuration not stated)	43	i	i	i	i	i	i
CCCCCCCCC(NC(=O)c1ccc(C#N)cc1)C(=O)NCCC (configuration not stated)	i	i	i	i	i	i	i
CCN(C(=O)COC(=O)CCCOc1ccccc1)c1c(N)n(Cc2ccccc2)c(=O)[nH]c1=O	i	i	i	i	i	i	i
